Source: PubChem (National Center for Advancing Translational Sciences (NCATS))
Compounds with a hit are over-represented: about 11% of the library has one in this group of screens.
NS1 function inh – influenza NS1 inhibition | actives 0.4% (n = 270,000) | Potency, µM (highest dose often 46.1 µM), without a hit: top-dose activity, positive = more growth | AID 2326; calls by dose curve; further: actives are rising curves; nearly all actives have a fitted effect of over 50% in size
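Recovery from NS1-induced slow growth read by OD600 in budding yeast switched to galactose assay medium (pH 6.0, -URA) at 1:100 dilution. Compound 23 nl per well; the matching strain lacking NS1 serves as control.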
Pf growth 96h – P. falciparum growth inhibition at 96 hours | actives 6.9% (n = 320,000) | P. falciparum luciferase reporter growth, 96 h | Potency, µM (doses to about 28.7 µM), without a hit: at the highest dose activity change, negative = inhibition, most hits filed as inhibitors; further: on the % scale 0 is the no-effect control and ±100 the full control effect
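Luminescence readout: decreased luciferase signal marks inhibited growth of reporter-expressing P. falciparum in infected red cells (2% hematocrit, 0.05% parasitemia final), exposed to compound two generations (96 h, 37 C, 5% CO2).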
HCV inhibitor – inhibitors of hepatitis C virus infection | Potency, µM (series often up to 41.8 µM), inactives show at the top dose activity change, negative = inhibition, hits mostly inhibitors | AID 651820 | actives 3.4% (n = 340,000) | Huh7.5.1 HCVcc-Cre infection, luciferase reporter, 44 h; further: on the % scale 0 is the no-effect control and ±100 the full control effect
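Luciferase read-out (15 sec integration) after a 15 min room-temperature substrate step quantifies HCVcc-Cre infection. Cells, 1,000 per well, had compound added 4 h post-plating, then virus at ~0.5 moi, and were cultured 44 h.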
VACV mCherry inh – vaccinia inhibition (mCherry reporter); Vaccinia virus mCherry reporter infection, fluorescence; Potency, µM (series often up to 36.5 µM), without a hit: top-dose activity change, negative = inhibition, most hits filed as inhibitors; actives 0.63% (n = 310,000); calls by dose curve; tested in A549 cells; further: on the % scale 0 is the no-effect control and ±100 the full control effect; nearly all actives have a fitted effect of over 35% in size
Vaccinia Venus – vaccinia inhibition (Venus reporter); actives 0.46% (n = 330,000); AID 720580; Vaccinia virus Venus reporter expression, fluorescence; Potency, µM (highest dose often 36.5 µM), for inactives: top-dose activity change, negative = inhibition, hits mostly inhibitors; calls by dose curve; tested in A549 cells; further: on the % scale 0 is the no-effect control and ±100 the full control effect; nearly all actives have a fitted effect of over 30% in size
Pf growth 48h – inhibits P. falciparum growth in the first generation, 48 h; AID 504832; Potency, µM (highest dose often 28.7 µM), inactives show at the top dose activity change, negative = inhibition, hits mostly inhibitors; P. falciparum luciferase growth in erythrocytes, 48 h; actives 5.9% (n = 310,000); further: on the % scale 0 is the no-effect control and ±100 the full control effect
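Erythrocytes infected with P. falciparum carrying an integrated firefly luciferase reporter (2% hematocrit, 0.1% parasitemia final) were exposed to compounds in RPMI 1640 with 0.5% Albumax at 37 C, 5% CO2. Growth inhibition was scored as reduced luminescence.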
Starred values were filed as active, the others as inactive; i = inactive; u = inconclusive; x = no result shown; [ ] = dose if it differs, or a comment. Unless noted, the call rests on the fitted dose curve; in most records, active means well fitted inhibition curve with a large enough effect; inconclusive means small, poorly fitted or top-dose-only effect, or another doubt; inactive means no such curve, though single readings can be large or run the other way. Potency means the concentration at half of the fitted maximal effect.

SMILES | NS1 function inh | Pf growth 96h | HCV inhibitor | VACV mCherry inh | Vaccinia Venus | Pf growth 48h
CC(C)N1C(=O)NC(=O)C2(Cc3cc([N+](=O)[O-])ccc3N(C)C2c2ccccc2)C1=O (stereo not given) | 1.7% | 11.7µM* | u | -8.2% | -28.1% | u
Cc1nc(C)c(C(=O)N2CCCC(C(=O)c3ccc(Cl)cc3C)C2)s1 (stereo not given) | -10.5% | 13.1µM* | 5.8% | x | x | -19.3%
COC(=O)C1=C(c2ccc(-c3ccccc3)c(F)c2)C[C@@H]2CC[C@H]1N2C(=O)NC1CC1 | x | 2.94µM* | 10µM* | -21.0% | -29.0% | 4.65µM*
COc1ccc(NC(=O)CCNC(=O)N2CC(=O)Nc3ccccc32)cc1OC | x | x | x | -12.3% | -6.0% | x
CC(CNc1ccccc1O)C(=O)O (stereo not given) | -8.2% | -4.4% | -5.9% | 4.47µM* | 89.1µM* | 24.6%
CCCN(CCC)CCCNC(=S)Nc1ccc2nc(N3CCN(C)CC3)cc(C)c2c1 | -7.7% | u | 12.6µM* | x | x | -54.0%
CC(=O)NCC(=O)N[C@@H](CC(=O)OCc1ccccc1)C(=O)OCc1ccccc1 | -3.7% | 4.1% | 2.4% | x | x | 19.1%
Cc1ccc(-n2c(=O)cc(N3CC(C)OC(C)C3)[nH]c2=O)cc1 (stereo not given) | x | 16.3% | 20.6% | i | -11.8% | 10.4%
CCCc1c(C(=O)N/N=C/c2cccs2)nnn1-c1nonc1N | 5.5% | 16.9% | -5.5% | -5.1%[7.34 µM] | 5.1%[7.34 µM] | 30.8%
CC(C)(C)OC(=O)C[C@H]1C/C=C\C[C@@H](CC(=O)N[C@@H](CO)Cc2ccccc2)C(=O)N2CCC[C@H]2COC1=O | x | x | 13.2% | -27.6% | -20.0% | x
CC(C)Oc1ccc(C(=O)OCC(=O)NC2CCCCCC2)cc1 | x | -21.7% | 11.2µM* | x | x | u
O=C1CC(=O)N(c2ccccc2)N1c1ccccc1 | 28.6% | 46.0% | 0.1% | -2.7% | 3.6% | 3.5%
COc1ccc(-c2cc3nc(C)c(CCC(=O)N4CCN(c5ccccn5)CC4)c(C)n3n2)c(OC)c1 | x | u | -12.9% | i | -6.9% | u
Cc1nn(-c2ccccc2)c(C)c1C(=O)OCC(=O)NC(=O)NC1CCCC1 | 4.6% | 33.2% | 8.91µM* | x | u | -28.6%
Cc1ccc2nc(NCc3ccccc3)[nH]c2c1 | -6.1% | 1.17µM* | u | u | u | u
C[C@@]12CCC=C[C@H]1[C@H](c1ccc(/C=C/c3ccccc3)cc1F)N(Cc1ccccc1)C2=O | 19.9% | u | -5.3% | -9.9% | -20.4% | 11.7µM*
CCOC(=O)CN(C(=O)Cn1nnc(-c2ccc(C)cc2)n1)C(CC)C(=O)NC1CCCC1 (stereo not given) | -7.3% | x | u | -1.7% | -18.2% | u
Cc1ccc2[nH]c3c(NCc4ccccc4)ncnc3c2c1 | -1.7% | u | 7.94µM* | x | x | u
Cc1ccc(Cl)c(OCC(=O)Nc2ccc(S(=O)(=O)NC3=NCCCCC3)cc2)c1 | x | u | u | -16.7% | -5.1% | u
O=C(c1ccccc1OCc1ccc(Cl)cc1)N1CCN(c2ccccn2)CC1 | x | 0.0% | -28.5% | -6.1% | -19.2% | u
O=C(COc1ccccc1[N+](=O)[O-])Nc1cccc(S(=O)(=O)N2CCCC2)c1 | x | x | u | -7.2% | -20.4% | x
COC(=O)c1ccc(N2CCC(c3cc(-c4ccc(OC)cc4)n[nH]3)CC2)c([N+](=O)[O-])c1 | 5.6% | u | 11.2µM* | x | x | u
CCCCn1c(SCC(=O)Nc2cc(C(F)(F)F)ccc2Cl)nnc1C(CC)N(C)C (stereo not given) | -4.6% | u | u | -10.1% | -28.9% | 8.28µM*
CCCc1nc2oc3cc(OC)ccc3c(=O)c2c(=O)n1Cc1ccco1 | -35.3% | 14.7% | -2.3% | -11.7% | 1.4% | 9.28µM*
CSc1ccc(CNCCCN(C)C)cc1 | 7.6% | 63.2% | 5.01µM* | -1.6% | -14.3% | u
SMILES | NS1 function inh | Pf growth 96h | HCV inhibitor | VACV mCherry inh | Vaccinia Venus | Pf growth 48h
Cc1ccc(S(=O)(=O)CCC(=O)NC2CCCCC2)cc1 | x | u | 5.9% | x | x | u
Cc1ccccc1OCCn1c(C)nc2ccccc21 | -1.4% | -29.3% | 5.62µM* | -12.6% | -26.2% | u
N#Cc1cnn(Cc2ccc(Cl)cc2)c1N | 16.1% | u | 20.6% | x | x | 10.1%
O=C(NNc1ccccc1Br)C(O)(c1cccc(C(F)(F)F)c1)c1cccc(C(F)(F)F)c1 | 0.6% | 2.33µM* | u | 11.2µM* | u | 2.62µM*
CCN(CC)C(=O)c1cccc(NC(=O)c2ccc3c(=O)n4c(nc3c2)CCC4)c1 | x | 0.4% | -20.0% | -15.0% | -11.2% | u
Cc1cccc(CC2SC(N3CCN(c4ccccc4)CC3)=NC2=O)c1 (stereo not given) | -16.8% | u | 12.1% | -21.5% | -13.6% | -8.1%
Cc1ccc(S(=O)(=O)NCc2ccncc2)cc1C | -7.0% | u | 2.24µM* | i | -22.3% | -3.6%
Cc1csc2nc(O)c(C(=O)NCC3CCCO3)c(=O)n12 (stereo not given) | x | -4.0% | 0.7% | -11.1% | -5.2% | u
Cc1ccc(-c2noc(CSc3nnc(Cc4cccs4)n3-c3ccccc3)n2)cc1 | 1.0% | 4.65µM* | u | -4.4% | -20.1% | -10.6%
COc1ccc(CCNC(=O)c2noc(C(C)C)c2[N+](=O)[O-])cc1OC | -5.0% | 28.2% | -22.9% | -21.1% | -8.0% | 1.0%[0.00184 µM]
COc1ccc(CNC(=O)c2cc3cc4ccc(C)cc4nc3o2)cc1 | x | x | x | -4.6% | 2.6% | x
COc1ccc(C(=O)NN(c2ccccc2)c2ccccc2)cc1 | 5.2% | u | -8.5% | -2.8% | 1.7% | u
O=C(CCNC(=O)c1ccc(Cl)cc1)Nc1nc2ccccc2[nH]1 | x | x | 5.0% | x | x | x
COc1ccc(OC)c(-n2c(SC)nnc2-c2c[nH]c3ccccc23)c1 | 2.5% | 4.15µM* | 8.8% | -15.3% | -11.7% | x
O=C(NNS(=O)(=O)c1ccc(Cl)cc1)c1sccc1-n1cccc1 | 19.8% | 43.6% | -7.7% | x | x | 1.4%
CCOc1ccc2[nH]c(=O)c(C(c3nnnn3CC3CCCO3)N3CCc4ccccc4C3)cc2c1 (stereo not given) | -1.7% | -14.2% | -13.9% | x | x | 10.4µM*
CCOc1ccc(-c2n[nH]c(=S)c3ccccc23)cc1 | 3.8% | 1.65µM* | -12.8% | -2.1% | -20.6% | u
CCOC(=O)c1ccc(NC(=S)NCCc2ccc(OC)c(OC)c2)cc1 | -1.5% | 10.4µM* | -32.0% | -9.5% | -10.6% | u
Cc1cc(NC(=O)CCCn2nc(C)c([N+](=O)[O-])c2C)no1 | x | 1.47µM* | 0.1% | i | 3.0% | 5.0%
O=C(CNc1ccccc1-c1ccccc1)NCc1ccccc1 | -25.8% | u | 10.5% | i | -8.3% | u
CCOC(=O)C1=C(CN2CCN(C(=O)OCC)CC2)NC(=O)NC1c1ccc2c(c1)OCO2 (stereo not given) | x | 24.3% | u | -8.2% | -5.9% | u
COc1cc2c(cc1OC)CN(C(=O)c1ccc(OC)c(S(=O)(=O)N3CCCC3)c1)CC2 | x | u | -12.9% | -18.5% | -7.5% | 11.7µM*
Cc1cc(NC(=O)C2CC(=O)OC2c2ccccc2)no1 (stereo not given) | -1.2% | 33.6% | 5.2% | x | x | 38.8%
Cc1cc(C)c(C#N)c(SCCS(=O)(=O)c2ccc(C(C)(C)C)cc2)n1 | 1.8% | x | u | 3.55µM* | 4.47µM* | 7.38µM*
